Results filed as inconclusive are left out. Calls of active or inactive are those of the source. Calls follow the shape of the dose curve; as a rule, active = well fitted curve in the direction sought with a large enough effect; inconclusive = small, poorly fitted or top-dose-only effect, or another doubt; inactive = no such curve, though single readings can be large; an effect the other way counts as inactive or inconclusive.
What was measured:
[1] = qHTS assay for measurement of the activity of small molecule inhibitors on Zika virus induced Caspase-3 activity in human iPSC derived neural progenitor cells (hNPCs) (AID 1224857); details: hNPCs ZIKV-induced caspase-3/7, Caspase-Glo luminescence, 6 h; series mostly up to 45.7 µM; also: nearly all actives have a fitted effect of over 65% in size
Summary of the method: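 Pretreat hNPCs with compound 1 h; infect ZIKV 2 FFU/cell; 6 h 37 C, 5% CO2; Caspase-Glo 3/7, 30 min RT; luminescence; normalize to no-virus and virus-only wells.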

[2] = qHTS assay for measurement of the activity of small molecule inhibitors on Zika virus induced Caspase-3 activity in human astrocytoma cells (AID 1224859); details: SNB-19 ZIKV-induced caspase-3/7, luminescence, 6 h; series mostly up to 45.7 µM
Summary of the method: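 Human SNB-19 astrocytoma cells in RPMI 1640 with 10% FBS receive compound one hour ahead of Zika virus at 2 FFU/cell. After 6 h infection, caspase-3/7 activity is detected by Caspase-Glo luminescence.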

[3] = qHTS assay to identify small molecule inhibitors of chordoma cells - UCH-1 (AID 1259355); details: UCH-1 chordoma viability, CellTiter-Glo, 48 h, combination, with auranofin plus four topoisomerase inhibitors; series mostly up to 46.1 µM; also: nearly all actives have a fitted effect of over 55% in size
Summary of the method: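 A 48hr growth-inhibition format: each drug tested at 15 concentrations together with added auranofin, camptothecin, doxorubicin, rubitecan and topotecan, with cell viability quantified as CellTiter-Glo luminescence.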

[4] = qHTS assay to identify small molecule inhibitors of chordoma cells - UCH-2 (AID 1259356); details: UCH-2 chordoma viability, CellTiter-Glo ATP luminescence, 48 h; series mostly up to 46.1 µM
[5] = P-glycoprotein substrates identified in KB-8-5-11 adenocarcinoma cell line, qHTS therapeutic library screen (AID 1346987); details: KB-8-5-11 (P-gp overexpressing) viability, CellTiter-Glo, 72 h; series mostly up to 44.5 µM; also: nearly all actives have a fitted effect of over 65% in size
Summary of the method: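 Compounds are pinned in dose-response onto KB-8-5-11 cells (500 cells/well, colchicine-free medium) and left 72 h at 37 degree C. CellTiter-Glo luminescence then yields AC50 values.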

[6] = NS1 protein of Zika virus - qHTS assay to identify small molecule inhibitors in human HEK 293 cells (AID 1347053); details: HEK293 ZIKV MR766 infection, NS1 TR-FRET, 24 h; series mostly up to 46.1 µM; also: nearly all actives have a fitted effect of over 55% in size
Summary of the method: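 TR-FRET signal from two anti-ZIKV NS1 antibodies quantified NS1 in HEK 293 cells 24 h after MR766 infection at MOI = 0.5; compounds were added 1 h before virus. Uninfected cells and infected cells defined the NS1 normalization range.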

[7] = qHTS of pediatric cancer cell lines to identify multiple opportunities for drug repurposing: Primary screen for TC32 cells (AID 1347089); details: TC32 Ewing sarcoma viability, CellTiter-Glo luminescence, 48 h; series mostly up to 45.8 µM; also: nearly all actives have a fitted effect of over 60% in size
Summary of the method: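 In the primary qHTS, MIPE compounds were tested at 11 concentrations (0.78 nM to 46 µM) and NPC compounds at 8 (0.59 nM to 46 µM) on TC32 cells for 48 h. CellTiter-Glo luminescence gave viability.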

[8] = qHTS of pediatric cancer cell lines to identify multiple opportunities for drug repurposing: Primary screen for DAOY cells (AID 1347090); details: DAOY medulloblastoma viability, CellTiter-Glo luminescence, 48 h; series mostly up to 46 µM; also: nearly all actives have a fitted effect of over 55% in size
Summary of the method: (§1)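 Eight- or eleven-point concentration series, 48 h treatment at 37 degrees C in growth media; readout CellTiter-Glo luminescence. Potency and efficacy were taken from the concentration-response curves.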

[9] = qHTS of pediatric cancer cell lines to identify multiple opportunities for drug repurposing: Primary screen for SJ-GBM2 cells (AID 1347091); details: SJ-GBM2 viability, CellTiter-Glo luminescence, 48 h; series mostly up to 46 µM
Summary of the method: as §1

[10] = qHTS of pediatric cancer cell lines to identify multiple opportunities for drug repurposing: Primary screen for A673 cells (AID 1347092); details: A673 Ewing sarcoma viability, CellTiter-Glo ATP luminescence, 48 h; series mostly up to 46 µM; also: nearly all actives have a fitted effect of over 45% in size
Summary of the method: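 48 h compound exposure, A673, 500-1,000 cells/well, 37 degrees C/5% CO2. MIPE: 11-point, 0.78 nM-46 µM; NPC: 8-point, 0.59 nM-46 µM (final). Readout CellTiter-Glo luminescence after 15 min RT.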

[11] = qHTS of pediatric cancer cell lines to identify multiple opportunities for drug repurposing: Primary screen for SK-N-MC cells (AID 1347093); details: SK-N-MC viability, CellTiter-Glo luminescence, 48 h; series mostly up to 46 µM
Summary of the method: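 Metabolically active cells were quantified by ATP-dependent luminescence (CellTiter-Glo, 15 min at room temperature) following 48 h treatment. Cells had been plated at 500-1,000 per well and settled for 5 h beforehand.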

[12] = qHTS of pediatric cancer cell lines to identify multiple opportunities for drug repurposing: Primary screen for BT-37 cells (AID 1347094); details: BT-37 viability, CellTiter-Glo luminescence, 48 h; series mostly up to 57.3 µM
Summary of the method: (§2)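 Plated cells (500-1,000 per well, growth media) were allowed to settle for 5 hours, treated with compound dilutions for 48 hours, then lysed with CellTiter-Glo for 15 min at room temperature before luminescence reading.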

[13] = qHTS of pediatric cancer cell lines to identify multiple opportunities for drug repurposing: Primary screen for NB-EBc1 cells (AID 1347095); details: NB-EBc1 neuroblastoma viability, CellTiter-Glo luminescence, 48 h; series mostly up to 46 µM
Summary of the method: as §2

[14] = qHTS of pediatric cancer cell lines to identify multiple opportunities for drug repurposing: Primary screen for U-2 OS cells (AID 1347096); details: U-2 OS viability, CellTiter-Glo luminescence, 48 h; series mostly up to 46 µM; also: nearly all actives have a fitted effect of over 50% in size
Summary of the method: (§3)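 Cells (500-1,000/well) in growth media were settled 5 h at 37 degrees C, then given compounds for 48 h. Viability was read as CellTiter-Glo luminescence. Primary runs used MIPE at 11 points (0.78 nM-46 µM) and NPC at 8 points (0.59 nM-46 µM); follow-ups used 11 points.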

[15] = qHTS of pediatric cancer cell lines to identify multiple opportunities for drug repurposing: Primary screen for Saos-2 cells (AID 1347097); details: Saos-2 viability, CellTiter-Glo ATP luminescence, 48 h; series mostly up to 46 µM; also: nearly all actives have a fitted effect of over 40% in size
Summary of the method: as §2

[16] = qHTS of pediatric cancer cell lines to identify multiple opportunities for drug repurposing: Primary screen for SK-N-SH cells (AID 1347098); details: SK-N-SH viability, CellTiter-Glo luminescence, 48 h; series mostly up to 57 µM;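 also: DMSO served as neutral control and bortezomib at 2.3 µM as positive control; nearly all actives have a fitted effect of over 65% in size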
Summary of the method: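 Cells (500-1,000/well) rested 5 h, then received compounds for 48 h; metabolically active cells were measured by CellTiter-Glo luminescence. Final concentrations spanned up to 46 µM (MIPE, 11-point) or 0.59 nM-46 µM (NPC, 8-point) in primary screens, 11-point in follow-ups.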

[17] = qHTS of pediatric cancer cell lines to identify multiple opportunities for drug repurposing: Primary screen for NB1643 cells (AID 1347099); details: NB1643 neuroblastoma viability, CellTiter-Glo luminescence, 48 h; series mostly up to 46 µM; also: nearly all actives have a fitted effect of over 50% in size
Summary of the method: as §2

[18] = qHTS of pediatric cancer cell lines to identify multiple opportunities for drug repurposing: Primary screen for LAN-5 cells (AID 1347100); details: LAN-5 neuroblastoma viability, CellTiter-Glo luminescence, 48 h; series mostly up to 46 µM
Summary of the method: as §3

[19] = P-glycoprotein substrates identified in KB-3-1 adenocarcinoma cell line, qHTS therapeutic library screen (AID 1346986); details: KB-3-1 parental cells viability, CellTiter-Glo, 72 h; series mostly up to 44.5 µM; also: nearly all actives have a fitted effect of over 60% in size
Summary of the method: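 72 h cell-killing screen, 500 cells/well, CellTiter-Glo luminescence. Paired lines KB-3-1/KB-8-5-11; P-gp dependence checked by tariquidar co-treatment and HEK-293 MDR-19 versus empty-vector cells.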

Measured: Potency

O=c1[nH]c(=O)n([C@H]2C[C@H](O)[C@@H](CO)O2)cc1I
not listed: [19]
inactive: all other assays above

C=CCNC(N)=S
not listed: [19]
inactive: all other assays above

Cc1cc(O)cc(C)c1Cl
not listed: [19]
inactive: all other assays above

C[C@@H]1CCC[C@H](C)N1
not listed: [19]
inactive: all other assays above

O=C(O)CCCc1ccccc1
not listed: [11] | [14]
inactive: all other assays above

CCCCCCCCCCC(CO)CCCCCCCC (configuration not stated)
not listed: [19]
inactive: all other assays above

NNC(=O)CP(=O)(c1ccccc1)c1ccccc1
not listed: [17] | [19]
inactive: all other assays above

CC1(c2ccccc2)OC(C(=O)O)=CC1=O (configuration not stated)
not listed: [19]
inactive: all other assays above

NC(=O)N[C@@H](CCC(=O)O)C(=O)O
not listed: [19]
inactive: all other assays above

O=C(O)[C@@H]1[C@H]2C[C@H]3c4[nH]c5ccccc5c4CCN3C[C@@H]2CC[C@@H]1O
not listed: [18] | [19]
inactive: all other assays above

Cc1ncc(CO)c(CN)c1O
not listed: [14] | [19]
inactive: all other assays above

COc1ccccc1OC(=O)Oc1ccccc1OC
not listed: [14] | [19]
inactive: all other assays above

NCc1ccc(S(N)(=O)=O)cc1
not listed: [15] | [19]
inactive: all other assays above

CC(=O)Nc1ccc(OCCOCCOc2ccc(NC(C)=O)cc2)cc1
not listed: [12] | [19]
inactive: all other assays above

O=C(/C=C/c1ccccc1)OCc1ccccc1
not listed: [12] | [19]
inactive: all other assays above

CC(=O)N(CC(O)CN(C(C)=O)c1c(I)c(C(=O)NCC(O)CO)c(I)c(C(=O)NCC(O)CO)c1I)c1c(I)c(C(=O)NCC(O)CO)c(I)c(C(=O)NCC(O)CO)c1I (configuration not stated)
not listed: [16] | [19]
inactive: all other assays above

Nc1ccncc1N
not listed: [15] | [19]
inactive: all other assays above

NS(=O)(=O)c1cc(-c2nn[nH]n2)c(NCc2cccs2)cc1Cl
not listed: [14] | [16] | [19]
inactive: all other assays above

O=C1CC[C@@H](C(=O)O)N1
not listed: [14] | [15] | [16] | [19]
inactive: all other assays above

CCOc1ccc(C(=O)OCCN(CC)CC)cc1
not listed: [16] | [19]
inactive: all other assays above

OCc1ccc(Cl)cc1Cl
not listed: [15] | [16] | [19]
inactive: all other assays above

CN(C(=O)c1c(O)c2ccccc2n(C)c1=O)c1ccccc1
not listed: [12] | [19]
inactive: all other assays above

O=C(NCC(O)CO)c1c(I)c(C(=O)NCC(O)CO)c(I)c(N(CCO)C(=O)CO)c1I (configuration not stated)
not listed: [15] | [16] | [19]
inactive: all other assays above

NC(=O)NC1NC(=O)NC1=O (configuration not stated)
not listed: [16] | [19]
inactive: all other assays above

COc1nccnc1NS(=O)(=O)c1ccc(N)cc1
not listed: [12] | [19]
inactive: all other assays above

CC(=O)Nc1cccc(O)c1
not listed: [15] | [19]
inactive: all other assays above

CCOC(=O)OC(C)OC(=O)[C@@H]1N2C(=O)[C@@H](NC(=O)[C@H](N)c3ccccc3)[C@H]2SC1(C)C (some centres not stated)
not listed: [12] | [19]
inactive: all other assays above

O=C(c1ccccc1)C(O)c1ccccc1 (configuration not stated)
not listed: [15] | [19]
inactive: all other assays above

NC(=O)NS(=O)(=O)c1ccc(N)cc1
not listed: [16] | [19]
inactive: all other assays above

Cc1cc(-n2nc3ccc(Cl)cc3n2)c(O)c(C(C)(C)C)c1
not listed: [16] | [19]
inactive: all other assays above

Source: PubChem BioAssay (NCATS)
